Results filed as inconclusive are left out. Unmarked numbers belong to inactive results. Calls of active or inactive are those of the source. Calls come from the whole dose curve; as a rule, active = well fitted activation curve with a large enough effect in the repeat runs; inconclusive = weak or mixed curves; inactive = flat fitted curve, though single readings scatter.
Experiment: qHTS assay for small molecule agonists of the antioxidant response element (ARE) signaling pathway measured by Nrf2-dependant transcriptional activity (AID 720636); for activation: % of control where 0% means no effect
Details: ARE-luc HepG2, Nrf2 luciferase reporter, 16 h; series mostly up to 92.4 µM; activation: at the top concentration
Source text: National Center for Advancing Translational Sciences [NCATS] NIH Chemical Genomics Center [NCGC] U.S. Environmental Protection Agency [EPA] National Institutes of Environmental Health Sciences [NIEHS] National Toxicology Program [NTP] Assay Overview: The antioxidant response element (ARE) signaling pathway plays an important role in the cellular anti-oxidant defense. Exposure to stressors which are exogenous like ionizing radiations, chemicals, U-V light, and endogenous like cell signaling, metabolic processes or inflammation, reactive oxygen species (ROS), can induce oxidative stress in the cells. Oxidative stress has been implicated in the pathogenesis of a variety of diseases ranging from cancer to neurodegeneration. ARE-luc HepG2 cell line (Simmons et al., Current Chemical Genomics, 5:1-12, 2011) has been used for identifying the chemicals that induce oxidative stress. The cell line has an Nrf2-responsive luciferase reporter gene that has been engineered to measure Nrf2-dependant transcriptional activity.
Assay Protocol Summary: For measuring ARE induction; 2,000 ARE-luc HepG2 cells in 5 uL of assay medium containing 1% dialyzed FBS per well were dispensed into white wall/solid bottom 1536-well plates using a Flying Reagent Dispenser (FRD) (Aurora Discovery). The assay plates were incubated for 6 hr at 37 C to allow cell attachment to the well bottom, followed by the transfer of 23 nL compound or DMSO vehicle by a pin tool (Kalypsys). The plates were incubated for 16 hr at 37 C and 5% CO2, followed by the addition of 5 uL of ONE-GloTM luciferase reagent (Promega) into each well using FRD. After 30 min room temperature incubation, plates were read on a ViewLux plate reader (PerkinElmer).
Potency is the fitted concentration of half-maximal effect.

| Compound | activation [%] | Potency |
| --- | --- | --- |
| C[C@H]1C[C@H]2[C@@H]3CCC4=CC(=O)C=C[C@]4(C)[C@@]3(Cl)[C@@H](O)C[C@]2(C)[C@@]1(O)C(=O)CO | -0.44 |  |
| O=C1OC(c2ccc(O)cc2)(c2ccc(O)cc2)c2ccccc21 |  | inactive |
| Oc1c(Cl)cc(Cl)cc1Sc1cc(Cl)cc(Cl)c1O |  | inactive |
| CC(=O)Oc1ccc(C(c2ccc(OC(C)=O)cc2)c2ccccn2)cc1 | -1.59 |  |
| O=c1ccc2ccccc2o1 |  | inactive |
| CCCCCCc1ccc(O)cc1O | 1.94 |  |
| CN(C)C(=S)SC(=S)N(C)C | 0.961 |  |
| COC1=CC(=O)C[C@@H](C)[C@]12Oc1c(Cl)c(OC)cc(OC)c1C2=O | -2.34 |  |
| CC(=O)O[C@]1(C(C)=O)CC[C@H]2[C@@H]3C[C@H](C)C4=CC(=O)CC[C@]4(C)[C@H]3CC[C@@]21C |  | inactive |
| CN(C)/N=N/c1nc[nH]c1C(N)=O | -0.0494 |  |
| Oc1c(I)cc(Cl)c2cccnc12 |  | 5.96 µM (active) |
| COc1cccc2c1C(=O)c1c(O)c3c(c(O)c1C2=O)C[C@@](O)(C(=O)CO)C[C@@H]3O[C@H]1C[C@H](N)[C@H](O)[C@H](C)O1 | 0.654 |  |
| C=CCc1ccc(O)c(OC)c1 |  | inactive |
| O=C(O)CCCCC(=O)O | -1.69 |  |
| NC(=NCCCCCCN=C(N)/N=C(\N)Nc1ccc(Cl)cc1)/N=C(\N)Nc1ccc(Cl)cc1 |  | inactive |
| CC/C(=C(/CC)c1ccc(O)cc1)c1ccc(O)cc1 |  | inactive |
| Nc1ccc(C(=O)O)cc1 | -1.3 |  |
| CC(O)(P(=O)(O)O)P(=O)(O)O | -0.446 |  |
| CC(C)(Oc1ccc(Cl)cc1)C(=O)O | 0.653 |  |
| Cc1cc(=O)n(-c2ccccc2)n1C | 0.339 |  |
| C[C@]12CC[C@@H]3c4ccc(O)cc4CC[C@H]3[C@@H]1CC[C@@H]2O | -0.756 |  |
| CC(O)C(=O)O (configuration not stated) | -0.952 |  |
